IMPase Li cell – qHTS Assay for Identifying the Cell-Membrane Permeable IMPase Inhibitors: Potentiation with Lithium | CHO-M1 cells, IP1 TR-FRET (IP-One), carbachol + lithium | Potency, µM (series often up to 59.4 µM), for inactives: at the top dose activity, negative = IMPase inhibition, most hits filed as inhibitors | hit rate 0.35% among 210,000 | AID 1457, 2008;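 also: IP1 builds up when IMPase is blocked and the TR-FRET signal falls; potency is read from the fitted curve at half-maximal effect; plate controls were basal vehicle for no effect and high inhibitor control for full effect; nearly all actives have a fitted effect of over 50% in size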
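Concentration–response in CHO-M1 cells, lithium-potentiated; 30 min at 37C. IP1 detected by competitive TR-FRET after 10 min lysis at RT. Hill-fitted AC50.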
ALOX12 inhib – qHTS Assay for Inhibitors of 12-hLO (12-human lipoxygenase) | Potency, µM (highest dose often 57.1 µM), without a hit: at the highest dose activity change, negative = inhibition, actives largely listed as inhibitors | hit rate 0.12% among 150,000 | purified 12-hLO, xylenol orange hydroperoxide absorbance | AID 1452, 2008; also: potency is read from the fitted curve at half-maximal effect; nearly all actives have a fitted effect of over 55% in size
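Hydroperoxide output read as Fe(III)-xylenol orange absorbance, 573-to-405 nm ratio, after 30 min reaction with 40 uM arachidonic acid. Enzyme: 150 nM purified human 12hLO, 15 min compound preincubation; 25 mM Hepes pH 7.0, room temperature.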
ALDH1A1 block – qHTS Assay for Inhibitors of Aldehyde Dehydrogenase 1 (ALDH1A1). hit rate 7.3% among 220,000. Purified ALDH1A1, NADH fluorescence, propionaldehyde substrate. AID 1030, 2008. Potency, µM (series often up to 75.3 µM), inactives show at the highest dose activity, negative = inhibition, most hits filed as inhibitors; active = well fitted inhibition curve with a large enough effect, not every such curve was filed as active; inconclusive = small, poorly fitted or top-dose-only effect, or another doubt; inactive = no such curve, though single readings can be large or run the other way;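 also: potency is read from the fitted curve at half-maximal effect; plate controls were no enzyme wells and a reference inhibitor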
Target sequence (P00352 whole entry, looked up): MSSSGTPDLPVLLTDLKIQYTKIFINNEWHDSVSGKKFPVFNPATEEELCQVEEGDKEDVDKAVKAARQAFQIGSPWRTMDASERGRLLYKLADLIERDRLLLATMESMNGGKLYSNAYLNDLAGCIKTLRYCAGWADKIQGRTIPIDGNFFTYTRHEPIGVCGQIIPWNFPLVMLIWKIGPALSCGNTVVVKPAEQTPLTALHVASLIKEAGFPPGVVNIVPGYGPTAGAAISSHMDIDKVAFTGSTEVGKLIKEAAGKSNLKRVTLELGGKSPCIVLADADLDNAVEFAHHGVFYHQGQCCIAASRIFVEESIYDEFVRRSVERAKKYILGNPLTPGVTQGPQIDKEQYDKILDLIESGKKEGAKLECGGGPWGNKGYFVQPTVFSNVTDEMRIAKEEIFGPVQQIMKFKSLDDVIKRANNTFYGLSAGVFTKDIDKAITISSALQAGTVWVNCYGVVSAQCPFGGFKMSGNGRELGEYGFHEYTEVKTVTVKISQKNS
HPGD inh – qHTS Assay for Inhibitors of HPGD (15-Hydroxyprostaglandin Dehydrogenase); purified HPGD, NADH fluorescence kinetic, PGE2 substrate; Potency, µM, inactives show top-dose activity change, negative = inhibition, actives largely listed as inhibitors; hit rate 4.3% among 150,000; AID 894, 2007; active = well fitted inhibition curve with a large enough effect, not every such curve was filed as active; inconclusive = small, poorly fitted or top-dose-only effect, or another doubt; inactive = no such curve, though single readings can be large or run the other way; also: potency is read from the fitted curve at half-maximal effect
Target sequence (P15428 whole entry, looked up): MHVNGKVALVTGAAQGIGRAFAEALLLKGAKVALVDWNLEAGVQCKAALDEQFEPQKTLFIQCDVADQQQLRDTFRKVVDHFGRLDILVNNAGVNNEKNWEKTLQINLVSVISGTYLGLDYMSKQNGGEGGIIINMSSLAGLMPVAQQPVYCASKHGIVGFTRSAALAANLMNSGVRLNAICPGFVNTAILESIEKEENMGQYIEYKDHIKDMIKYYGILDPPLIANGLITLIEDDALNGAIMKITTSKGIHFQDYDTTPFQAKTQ
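20 nM HPGD preincubated 15 min at room temperature with compound in 50 mM Tris-HCl pH 8, 0.01% Tween 20. Started with 1 mM NAD+ and 30 uM prostaglandin E2; NADH fluorescence (360/450 nm) read 5 times over 30-s intervals, last minus first.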
IMPase inh – qHTS Assay for Identifying the Cell-Membrane Permeable IMPase Inhibitors. inhibition (IP1 accumulation), % at 46.1 µM. CHO-M1 cells, IP1 accumulation, HTRF TR-FRET ratio. 120,000 tested, under 10 active; active = well fitted curve in the direction sought with a large enough effect in the signal ratio, not every such curve was filed as active; inconclusive = small, poorly fitted or top-dose-only effect, or a change in a side signal; inactive = no such curve, though single readings can be large or run the other way; the % refers to the signal ratio;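 also: cells stimulated with carbachol in lithium chloride buffer; plate controls were DMSO basal wells for no effect and reference inhibitor wells for full effect; higher means more IMPase inhibition seen as more IP1 and lower FRET ratio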
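Carbachol-driven Gq signalling in CHO-M1 cells (2000/well) generates IP1. Compounds that block IMPase raise IP1 and so reduce the FRET signal from Eu-anti-IP1 and d2-IP1 after a 10 min room-temperature lysis.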
NPSR antagonist – qHTS Assay for Antagonists of the Neuropeptide S Receptor: cAMP Signal Transduction; AID 1461, 2008; hit rate 1% among 220,000; CHO-NPSR cells, cAMP TR-FRET, antagonist mode; Potency, µM (series often up to 38.3 µM), without a hit: at the highest dose activity change, negative = inhibition, usual class: inhibitors; Q6W5P4; also: potency is read from the fitted curve at half-maximal effect; nearly all actives have a fitted effect of over 50% in size
* hit, by the source's call; u = inconclusive; x = not tested or not shown; [ ] = remark or other dose. Sampled rows, rich in hits. Any-hit rate of the full collection: about 8.9%. Unless noted, calls follow the shape of the dose curve; as a rule, active = well fitted curve in the direction sought with a large enough effect; inconclusive = small, poorly fitted or top-dose-only effect, or another doubt; inactive = no such curve, though single readings can be large; an effect the other way counts as inactive or inconclusive. Unless noted, % is scaled to controls: 0 for no effect and ±100 for the full control effect.

SMILES	IMPase Li cell	ALOX12 inhib	ALDH1A1 block	HPGD inh	IMPase inh	NPSR antagonist
CCC1=Nc2cc(C(=O)NCC3CCCO3)ccc2Sc2ccc(Cl)cc21 (centres undefined)	x	x	x	x	x	-18%
Cc1sc2nc(CSCC(=O)N(CCC#N)c3ccccc3)[nH]c(=O)c2c1C	1%	x	u	x	x	-4%
Cc1ccc(C)c(C(=O)O/N=C(\N)c2ccc(Br)cc2)c1	4%[38.3 µM]	7%	1%	u	5	-9%[46.1 µM]
Cc1ccc2[nH]c3c(c2c1)CN(C(=O)CN1CCN(c2cccc(C)c2C)CC1)CC3	-5%[38.3 µM]	-17%	4.5µM*	u	8	-14%[46.1 µM]
CCOC(=O)N1CCC(NC(=O)c2sc3nc4n(c(=O)c3c2C)CCCC4)CC1	7%[38.3 µM]	4%	-3%	1%	u	0%[46.1 µM]
Cc1ccc(C(=O)c2oc3ccccc3c2NC(=O)COc2ccc(C(C)(C)C)cc2)cc1	x	x	x	x	5	x
CN1CCN(Cc2nc3ccccc3c(=O)n2Cc2nc(-c3ccc([N+](=O)[O-])cc3)cs2)CC1	x	4%	13µM*	x	-4	-17%[46.1 µM]
CC/C(=N/Nc1cccc(Cl)c1)c1cnnc(SC)n1	9%	3%	10%	-4%	x	-6%
CC(=O)Nc1ccc(S(=O)(=O)NC2=C(N3CCN(c4ccc(F)cc4)CC3)C(=O)c3ccccc3C2=O)cc1	54%[38.3 µM]	-13%	7.1µM*	-23%	22	u
Cc1ccc(C(=O)CC(c2cccs2)S(=O)(=O)c2ccc(C)cc2)cc1 (centres undefined)	1%	-4%	-10%	-11%	x	8%
Cc1nnc(NC(=O)CCC(=O)NCc2cccs2)s1	-7%[38.3 µM]	10%	-11%	-4%	1	-2%[46.1 µM]
CCOC(=O)c1c(NC(=O)CSC(=S)N(C)C)sc(C)c1C	12%	-3%	25µM*	-18%	x	-24%
COc1ccc(N2C(=O)C3CCCCC3C2=O)cc1NC(=O)c1ccccc1 (centres undefined)	2%	x	0.89µM*	x	x	3%
CC(C)Cn1c(C(C)C)nc([N+](=O)[O-])c1S(=O)(=O)c1ccc(F)cc1	4%[38.3 µM]	-6%	-7%	-10%	10	-21%[46.1 µM]
CCOc1ccccc1-n1cnc2cc(C(=O)NCc3ccco3)ccc21	2%[38.3 µM]	-1%	-16%	16µM*	4	-14%[46.1 µM]
CCC(=O)c1ccc(N2CCN(C(=O)c3ccccc3F)CC2)c(F)c1	20%	x	14µM*	x	x	-1%
Clc1ccc(N2COC3c4cccc5cccc(c45)C32)cc1 (centres undefined)	11%	2%	-12%	-13%	3	-5%[46.1 µM]
CCN(CC)C(=O)CSc1nc2c(sc(=S)n2-c2ccccc2)c(=O)n1Cc1ccco1	10%[38.3 µM]	-4%	10µM*	32µM*	12	10µM*
CN(C1CCCCC1)S(=O)(=O)c1ccc(NC(=O)c2ccc(Br)o2)cc1	14%	0%	u	-28%	-2	-25%[46.1 µM]
CCS(=O)(=O)Nc1ccc(C2=NN(C(=O)c3ccco3)C(c3cccc(F)c3)C2)cc1 (centres undefined)	0%	x	u	x	x	-40%
[O-][n+]1c(CN2CCCCC2)nc2cccc3c2c1-c1ccccc1-3	1%	-9%[11.4 µM]	1µM*	u	x	x
COc1ccc2c(CC(=O)NCCN3C(=O)S/C(=C\c4cccnc4)C3=O)coc2c1	5%	x	22µM*	x	x	-4%
Cc1ccccc1OCC(=O)Nc1ccc2c(c1)C(=O)c1ccccc1C2=O	u	-4%	18µM*	-15%	x	u
CC(=O)Nc1ccc(NC(=O)C(C)OC(=O)CNC(=O)c2sc3ccccc3c2Cl)cc1 (centres undefined)	-8%	4%	3%	-13%	x	0%
NNC(=O)CC12CC3CC(C1)CC(n1ncnn1)(C3)C2	7%	0%	2.8µM*	2%	x	10%
SMILES	IMPase Li cell	ALOX12 inhib	ALDH1A1 block	HPGD inh	IMPase inh	NPSR antagonist
Cn1c(C(=O)N2CCc3ccccc3C2)cc2oc3ccccc3c21	16%	-9%	-8%	0.71µM*	12	-13%
Cn1c(=O)[nH]c(=O)c2c1nc(CN1CCN(c3ccccc3F)CC1)n2CCCc1ccccc1	8%	-5%	3.2µM*	7%	-2	-26%
COc1ccc(-c2nnnn2-c2ccccc2OC)cc1	29%	-5%	7.9µM*	1%	15	7%
CCN1C(=O)c2cccc3c(S(=O)(=O)Nc4nc(C)cs4)ccc1c23	-1%[38.3 µM]	-12%	3.5µM*	-21%	8	-9%[46.1 µM]
c1ccc(CCNc2nc3ccccc3n3nnnc23)cc1	3.5µM*	3%	10%	-22%	u	u
COc1ccc(C)cc1NC(=O)CN1CCN(S(=O)(=O)c2ccc(C(C)C)cc2)CC1	4%[38.3 µM]	2%	5µM*	-13%	7	-7%[46.1 µM]
CC(C)NC(=O)CN1CCN(C(=O)CCl)CC1	5%	x	3.2µM*	x	x	12%
CSc1nc(-c2ccco2)nn1C(=O)c1ccc(C)cc1	7%	-2%	-7%	u	-5	22%
Fc1ccc(-c2csc(=S)[nH]2)cc1	4%	x	3.5µM*	x	x	-7%
Cc1ccc(-c2nnc(SCC(=O)N3CCCc4ccccc43)n2N)cc1	-1%[38.3 µM]	-7%	13µM*	-6%	-13	-2%[46.1 µM]
S=c1[nH]nc(-c2ccccn2)n1/N=C/c1ccc(Br)s1	3%	u	u	7.9µM*	16	-22%[46.1 µM]
Cc1cccc(-n2cc[nH]c2=S)c1C	x	-3%	11µM*	x	9	13%[46.1 µM]
CCc1cc(C(=O)N2CCCC(CNS(=O)(=O)c3cccs3)C2)n(C)n1 (centres undefined)	2%	x	5µM*	x	x	1%
O=C(N/N=C/c1ccncc1)c1ccc(NC(=O)c2cccc(Cl)c2)cc1	0%	x	-4%	x	x	2%
Cc1cc(C)c(C(=O)Nc2cccc(F)c2)c(Cl)n1	-8%	x	-3%	x	x	5%
CCOC(=O)c1ccc(N2C(=O)CC(N(C)CCc3ccc(OC)c(OC)c3)C2=O)cc1 (centres undefined)	13%[38.3 µM]	-5%	10µM*	-3%	2	-13%[46.1 µM]
COc1cc(C(c2c(C)[nH][nH]c2=O)c2c(C)[nH][nH]c2=O)cc(OC)c1OC	9%	x	-14%	x	x	-7%
Cn1c(-c2cccc3ccccc23)n[nH]c1=S	-6%	0%	-6%	-24%	x	1%
CCOC(=O)c1c(NC(=O)C2C3C=CC(CC3)C2C(=O)O)sc(C)c1CC (centres undefined)	u	0%	-1%	-16%	x	-36%
